Screening data (PubChem BioAssay)
A selection: hits, their analogues and other compounds. The true share with any hit is near 3%.
C8 TRAIL sens: sensitizes caspase-8 expressing cells to TRAIL. actives 1% (n = 360,000). NB7+C8 cells + TRAIL, ATPlite viability luminescence. inhibition (viability loss, TRAIL sensitization), % at 10 µM;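 active = compounds causing at least 50% loss of cell viability in the single-dose screen, relative to plate controls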
SENP7 block: inhibitors of human SENP7 protease; Q9BQF6; recombinant SENP7, Z-RLRGG-aminoluciferin luminescence, 40 min; inhibition, % at 5 µM; actives 1.5% (n = 330,000); AID 434973;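 active = inhibition above about 50% at the single test dose, limit read from the data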
SENP6 block: SENP6 protease inhibition; Recombinant SENP6 catalytic domain, aminoluciferin luminescence; Q9GZR1; inhibition, % at 10 µM; actives 1.8% (n = 330,000);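 active = inhibition above about 50% at the single tested dose, limit read from the data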
Target sequence (Q9GZR1 628-1112 limits assumed): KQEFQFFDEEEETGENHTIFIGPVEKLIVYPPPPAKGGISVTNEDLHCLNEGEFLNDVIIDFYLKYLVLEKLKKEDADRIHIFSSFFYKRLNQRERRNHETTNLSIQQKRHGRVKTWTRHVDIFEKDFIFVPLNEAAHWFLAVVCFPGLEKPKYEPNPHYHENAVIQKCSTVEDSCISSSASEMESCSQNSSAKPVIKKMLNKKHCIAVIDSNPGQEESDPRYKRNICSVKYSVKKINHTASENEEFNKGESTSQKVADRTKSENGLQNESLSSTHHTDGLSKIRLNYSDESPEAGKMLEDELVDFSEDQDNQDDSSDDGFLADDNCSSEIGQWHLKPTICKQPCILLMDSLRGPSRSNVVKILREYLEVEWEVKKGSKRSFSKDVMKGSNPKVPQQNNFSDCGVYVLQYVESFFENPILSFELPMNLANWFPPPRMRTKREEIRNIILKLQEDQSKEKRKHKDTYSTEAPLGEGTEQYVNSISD
SENP8 block-1: inhibitors of human SENP8 protease | AID 602440 | actives 0.64% (n = 360,000) | inhibition, % at 20 µM | recombinant SENP8, Nedd8 substrate fluorescence; in the data active = inhibition mostly above about 40%, no sharp cut-off; inactive = mostly below about 27%
PPC-1+TRAIL kill: compounds killing PPC-1 cancer cells with TRAIL present (potentiator screen, no TRAIL-free arm) | PPC-1 cells + TRAIL, ATPLite viability luminescence | cell killing (% activity), % at 4 µM or 5 µM | actives 0.41% (n = 220,000) | AID 1443;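 active = cell killing above 50% in the first pass at 4 µM, then a duplicate retest at 5 µM averaging 50% or more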
SENP8 block-2: inhibitors of human SENP8 protease. Q96LD8. purified SENP8, Z-RLRGG-aminoluciferin cleavage, luminescence. inhibition, % at 10 µM. actives 1.2% (n = 330,000); in the data active = inhibition above about 50%
SENP8 confirm: confirmation of human SENP8 protease inhibitors. shares compounds with SENP7 block. Recombinant SENP8, Z-RLRGG-aminoluciferin luminescence, 60 min. inhibition, % at 12.5 µM. actives 40% (n = 6,200). AID 488912;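 active = mean inhibition across replicates above about 50%, limit read from the data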
SENP6 confirm: human SENP6 inhibition, confirmed | actives 58% (n = 6,200) | shares compounds with SENP7 block | AID 488915 | inhibition, % at 12.5 µM | recombinant SENP6, Z-RLRGG-aminoluciferin luminescence
SENP7 confirm: human SENP7 inhibition, confirmed; inhibition, % at 12.5 µM; recombinant SENP7, Z-RLRGG-aminoluciferin luminescence, 40 min; shares compounds with SENP7 block; actives 69% (n = 6,200); AID 488917
Casp3 SENP sel: caspase-3 inhibition (SENP selectivity assay); purified caspase-3, Z-DEVD-aminoluciferin luminescence, 60 min; inhibition, % at 12.5 µM; actives 60% (n = 6,200); shares compounds with SENP7 block;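 active = mean inhibition above about 50%, limit read from the data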
Target sequence (P42574 28-227 limits assumed): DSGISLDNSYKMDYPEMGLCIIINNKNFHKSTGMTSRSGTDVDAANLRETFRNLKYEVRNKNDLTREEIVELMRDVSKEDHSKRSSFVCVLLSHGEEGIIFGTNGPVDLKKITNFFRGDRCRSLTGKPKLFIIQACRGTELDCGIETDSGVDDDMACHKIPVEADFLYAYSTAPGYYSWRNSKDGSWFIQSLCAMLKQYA
SENP luc ctr: luminescence interference (SENP counter-screen). shares compounds with SENP7 block. Pre-incubated SENP8/Z-RLRGG-aminoluciferin, luciferase luminescence interference. inhibition, % at 12.5 µM. actives 39% (n = 6,200);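 active = mean inhibition above about 50% when retested at one dose, limit read from the data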
Hits are given with their value; - = inactive; . = not tested or not shown.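 The calls were made as follows, unless noted: active = mean inhibition above about 50% in the one-dose retest (limit read from the data); inactive = the rest.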

SMILES | C8 TRAIL sens | SENP7 block | SENP6 block | SENP8 block-1 | PPC-1+TRAIL kill | SENP8 block-2 | SENP8 confirm | SENP6 confirm | SENP7 confirm | Casp3 SENP sel | SENP luc ctr
CCOC(=O)CNC(=O)CSc1ncnc2c1cnn2-c1ccc(C)cc1 | - | - | 52.3 | - | - | - | - | - | - | - | -
NC1CCN(c2c(F)cc3c(=O)c(C(=O)O)cn(C4CC4)c3c2Cl)C1 (stereo not given) | - | 67 | - | - | - | - | - | - | - | - | -
Nc1cccc(-c2cnc3ccccc3n2)c1 | - | 57.9 | 68.0 | - | . | 51.2 | - | - | 78.3 | 75.4 | -
Cc1cccc(NC(=O)/C(C#N)=C/c2ccc(Cl)cc2)n1 | - | - | - | - | . | - | . | . | . | . | .
O=C(NNS(=O)(=O)c1ccc(Cl)cc1)NC1CCCCC1 | - | - | - | - | - | - | . | . | . | . | .
NC(=O)c1c(NC(=O)c2ccccc2)sc2c1CCC2 | - | - | 57.2 | - | . | - | - | - | 83.0 | - | -
N=C1/C(=C/c2cccs2)C(=O)N=C2SN=C(SCc3ccccc3)N12 | - | - | 65.9 | - | - | - | - | 59.4 | - | - | -
O=C(Nc1ccc(F)c(Cl)c1)c1ccccc1 | - | 83 | 78 | - | . | 77 | 84 | 82 | 95 | 78 | 54
CCc1cccc2sc(N3CCN(C(=O)c4ccc([N+](=O)[O-])o4)CC3)nc12 | - | - | - | - | . | - | . | . | . | . | .
Cc1ccc(Nc2ccccc2)cc1 | - | - | - | - | - | - | . | . | . | . | .
Cc1nn(-c2ccccc2Cl)c(Cl)c1/C=N/Nc1cccc(C(=O)O)c1 | 78 | 95 | 97 | - | - | 97 | 99 | 101 | 103 | 91 | 98
O=[N+]([O-])c1ccc(O)c(C2=NNC(c3ccccc3F)C2)c1 (stereo not given) | - | - | - | - | - | 85 | - | 86 | 97 | - | 50
O=c1cc(-c2ccc3c(c2)OCCO3)oc2ccc(Cl)cc12 | - | 91 | - | - | - | - | - | - | - | - | -
Cn1cc(C(=O)c2ccccc2)cc1-c1nc2ccccc2n1C | - | - | - | - | - | - | . | . | . | . | .
N#C/C(=C\c1cc2c(cc1Br)OCO2)C(=O)NCC1CCCO1 (stereo not given) | - | - | - | - | - | - | . | . | . | . | .
OC(COC(c1ccccc1)c1ccccc1)CN1CCN(c2cccc(Cl)c2)CC1 (stereo not given) | - | - | 101 | - | . | - | - | - | - | - | -
COc1ccc2nc(Nc3ccccc3)sc2c1 | 52 | 84 | 56 | - | - | 70 | 88 | 88 | 98 | 61 | 84
COc1ccc(NC(=O)c2cnn(-c3ccccc3)c2C)cc1OC | - | - | 52 | - | . | - | - | - | 64 | 63 | -
Cn1c(O)c(N=NC(=O)c2cc(-c3cccs3)nc3ccccc23)c2ccccc21 | - | - | - | - | - | - | . | . | . | . | .
O=C(/C=C\c1ccc2c(c1)OCO2)Nc1nnc(SCC(=O)OCc2ccccc2)s1 | . | - | - | . | - | - | . | . | . | . | .
O=C(NNC(=S)Nc1cccc2ccccc12)c1cccc(Br)c1 | - | - | - | - | - | - | . | . | . | . | .
C[C@H]1COC2=C1C(=O)C(=O)c1c2ccc2c1CCCC2(C)C | - | . | . | - | - | . | . | . | . | . | .
CN1CCN(c2ccc(NC(=O)c3ccc([N+](=O)[O-])o3)cc2Cl)CC1 | - | - | - | - | . | - | . | . | . | . | .
Cc1cc2[nH]c3ccccc3c2c(C)n1 | - | - | - | - | - | - | . | . | . | . | .
COc1ccc(C(=O)C2CCCN(Cc3cccc4c3OCO4)C2)cc1OC (stereo not given) | - | - | - | - | - | - | . | . | . | . | .
SMILES | C8 TRAIL sens | SENP7 block | SENP6 block | SENP8 block-1 | PPC-1+TRAIL kill | SENP8 block-2 | SENP8 confirm | SENP6 confirm | SENP7 confirm | Casp3 SENP sel | SENP luc ctr
CCN(CC(=O)Nc1ccc(N2CCOCC2)cc1)C(=O)COc1ccccc1OC | - | - | - | - | - | - | . | . | . | . | .
Cc1ccccc1-c1nnc(SCc2ccc(F)cc2)o1 | - | - | - | - | - | - | . | . | . | . | .
COc1ccc(-n2ccnc2SCC(=O)NC2CCCC2)c(OC)c1 | - | - | - | - | - | - | . | . | . | . | .
O=C(Nc1ccc2c(c1)OCCO2)C(=O)c1c[nH]c2ccccc12 | 81.7 | 99.4 | 86.8 | - | . | 82.1 | 78.8 | 78.3 | 101.2 | 86.2 | 92.0
COc1ccccc1C(=O)Nc1ccnn1C1CCN(C2CCCCC2)CC1 | - | . | . | - | . | . | . | . | . | . | .
COc1ccc2c(c1OC)C(=O)N1c3ccccc3SC21 (stereo not given) | - | - | 50 | - | - | - | - | - | 78 | 58 | -
Cc1ccc(NCc2n[nH]c(=S)n2-c2ccccc2)c(C)c1 | - | - | - | - | - | - | . | . | . | . | .
COc1c(Cl)cccc1-c1cn2ccccc2n1 | 73 | 93 | 93 | - | - | 89 | 93 | 93 | 101 | 92 | -
COc1ccc(-c2csc(NC(=O)c3ccco3)n2)cc1 | - | - | 56 | - | - | - | - | - | 75 | - | -
COc1ccc(/C=N/Nc2ncccc2[N+](=O)[O-])c(OC)c1 | - | 99 | 100 | - | - | 97 | 99 | 100 | 104 | 99 | -
O=C(/C=C/Nc1ccc(F)cc1)c1ccc(Oc2ncccn2)cc1 | - | - | - | - | - | - | . | . | . | . | .
CN1CCN(c2ccccc2NC(=O)COc2ccc(Cl)cc2)CC1 | - | - | - | - | . | - | . | . | . | . | .
Cc1cccc(NC(=O)c2cc(-c3ccc(C)c(C)c3O)n[nH]2)c1 | - | 85.6 | - | - | . | - | - | - | 94.6 | 59.4 | 54.2
COc1ccc(OCCCCn2c(CO)nc3ccccc32)cc1 | - | - | - | - | . | - | . | . | . | . | .
COc1ccc(CN2C(=O)c3ccc(C(=O)O)cc3C2=O)cc1 | - | - | - | - | . | - | . | . | . | . | .
Cc1cccc(NC(=S)NNC(=O)c2csc3c2CCCC3)c1 | - | - | - | - | - | 61 | - | - | - | - | -
O=C(Nc1ccc(F)cc1)Nc1cccnc1Cl | - | 85 | 81 | - | . | 77 | - | 78 | 96 | 88 | 81
COc1cccc(CNC(=O)[C@@H]2CCCN2C(=O)[C@H]2CCCCN2C(=O)c2ccccc2)c1 | - | . | . | - | . | . | . | . | . | . | .
CC(C)CN1CCC(Oc2cccc(C(=O)NCCc3ccccc3)c2)CC1 | - | - | - | - | . | - | . | . | . | . | .
Cc1ccc(-c2nc3sc4c(c3c(=O)n2N)CCCC4)cc1 | - | 54 | 72 | - | - | - | - | 66 | 88 | - | -
